Compound activity from PubChem.
aSyn UTR act: Activators working through SNCA 5'UTR binding (MLPCN); activity score, % (tested at 7.5 µM), hits read low; alpha-synuclein 5'UTR reporter, activators screen; 7.1% of 300,000 active; in the data active = activity score below about -60%
The depositor's hits bear a star. Not all results are given here.

SMILES	aSyn UTR act
Cc1ccc(CSc2ncnc3c2cnn3-c2ccc(C)cc2)cc1	-93*
Cc1cc(C)c2nc(N3CCCC(C(=O)NCCCN4CCOCC4)C3)sc2c1 (configuration not stated)	-77*
COc1ccccc1-c1nnc(SCc2nc3ccccc3s2)n1C	-109*
CC(C)(C)NC(=S)NCCc1ccccc1	-192*
COCCn1c(C)cc(/C=C2/NC(=O)N(c3cccc(Cl)c3)C2=O)c1C	-133*
CC(=O)Nc1cccc(OCC(=O)Nc2sccc2C(N)=O)c1	-82*
O=Cc1cc(-c2ccccc2)[nH]c1-c1ccccc1	-64*
COc1ccc(OCc2cc(C(=O)N3C[C@H]4CC[C@H]3C4)no2)c(Cl)c1	-82*
CC(C)(C)C(=O)N1CCc2cc(-c3csc(N)n3)ccc21	66
Cc1nnc(-c2ccccc2)c(=O)n1/N=C/c1c(O)ccc2ccccc12	83
CC(/C=N/NC(=O)c1cccnc1)=C\c1ccccc1	-124*
O=C(Oc1ccccc1N1C(=O)C2CCCCC2C1=O)c1ccccc1F (configuration not stated)	-64*
Nc1ccc2nc(-c3cc(Cl)c(N)c(Cl)c3)[nH]c2c1	-279*
O=C(O)c1ccc(NC(=S)NC(=O)c2ccc3ccccc3c2)cc1	-64*
Cc1[nH]c(C)c(C(=O)/C=C/c2ccc([N+](=O)[O-])cc2)c1C	-232*
Cc1cc(C(=O)O/N=C(\N)c2ccc(C(C)(C)C)cc2)no1	-223*
c1ccc2c(NCCc3c[nH]c4ccccc34)c3ccccc3nc2c1	-549*
CCCN1CCC(NC(=S)Nc2ccc([N+](=O)[O-])cc2)CC1	-80*
COc1cccc(C2=CC(c3ccc(N(C)C)cc3)n3ncnc3N2)c1 (configuration not stated)	-72*
Cc1ccc(O)c(N/C=C/C(=O)c2ccc(F)cc2)c1	-259*
CN1C=C/C(=C\c2cc[n+](C)c3ccccc23)c2ccccc21	74
CCN1CCN(Cc2ccc(NC(=O)Nc3ccc(SC)cc3)cc2)CC1	-103*
O=C(CC1CCCC1)Nc1ccc(Br)cc1	-138*
CCSc1nnc(-c2ccc(Cl)cc2Cl)o1	-260*
CN(C)c1ccc(NC(=O)CN2CCc3ccccc3C2)cc1	-79*
SMILES	aSyn UTR act
COc1ccc2nc(/N=C(\N)NC(=O)C(C)(C)C)nc(C)c2c1	-85*
CCOC(=O)c1sc(=NC(=O)c2cccs2)n(C)c1C	-122*
CCN(CC)c1ccc(NC(=O)c2ccc(Br)o2)cc1	-151*
COc1ccc(CNc2ccc3c(c2)CCC3)cc1Br	-105*
Cc1ccc(NC(=O)c2cc3ccccc3oc2=N)cc1	82
Cc1cc(C(=O)CSc2nc3ccccc3o2)c(C)n1CC1CCCO1 (configuration not stated)	-138*
CN(CCOC(=O)CN1C(=O)c2ccccc2C1=O)C1=NS(=O)(=O)c2ccccc21	-89*
S=C(NCCN1CCOCC1)N/N=C/c1c2ccccc2cc2ccccc12	-74*
CC(C)Sc1nc2ccc(Br)cc2[nH]1	-120*
CC(C)CNC(=S)NC1CC2CCCC(C1)N2C1CCCCC1 (configuration not stated)	-107*
O=C(Nc1nccs1)c1ccc(-c2ccc(Cl)cc2Cl)o1	-149*
Cc1cc(C)nc(Nc2n[nH]c(-c3ccc(C(C)(C)C)cc3)n2)n1	-129*
C/C(=N\NC(=O)c1cccc(N/N=C(\C)c2ccco2)c1)c1ccco1	-81*
COc1ccccc1Cn1nnc2c(=O)[nH]c(C3CCN(C(=O)c4ccccc4Cl)CC3)nc21	60
COc1ccccc1NC(=S)NNC(=O)c1ccc(Cl)cc1Cl	-137*
CCCN1CCC(=O)N([C@H](CSc2ccccc2)CC(C)C)CC1	-100*
COc1ccc(Br)cc1/C=C/C(=O)Nc1ccc(C)cc1	-86*
CCCOc1cccc(C(=O)NC(=S)Nc2ccccc2)c1	-102*
NC(=O)CSc1nnc(-c2ccc3c(c2)OCO3)o1	-91*
O=C(Nc1cc2c(cc1Cl)OCCCO2)c1ccc(F)cc1	-90*
CC1CCCN(c2ccc(C(=O)NCc3cccs3)cn2)C1 (configuration not stated)	-85*
CC(C)c1ccc(OCc2ccc(C(=O)N3CCCC3)o2)cc1	-144*
O=C(Cc1ccc(Cl)cc1)Nc1ccc(-c2cc3ccccc3oc2=O)c(Cl)c1	96
COc1ccc(OC(=O)c2cnn(-c3ccccc3)c2C)cc1	-222*
CN1CCN(C(=S)c2ccc(-c3cccc([N+](=O)[O-])c3)o2)CC1	-171*
SMILES	aSyn UTR act
CCCCOc1ccc(C(=O)N=c2sccn2C)cc1OC	-164*
OC(COc1ccc(Cl)cc1)CSc1ccccn1 (configuration not stated)	-90*
CCOC(=O)c1sc(NC(=O)Nc2cccc(Cl)c2)cc1C	-110*
COc1ccc(C(=O)NOCc2ccccc2)cc1	-74*
CCN(CC)C(=O)N1c2ccccc2C=Cc2ccccc21	-101*
CCN(C(=O)c1cc2c(=O)n3ccccc3nc2s1)C1CCCCC1	-71*
CCN(CC)c1ccc(NC(=O)Nc2cccc3ccccc23)cc1	-115*
COc1ccc(-c2csc(Nc3cccc(C)n3)n2)cc1	-232*
Cc1ccc2ccc(C3C(=O)c4ccccc4C3=O)nc2c1	-146*
Cc1ccc(NC(=O)c2ccc(OC(F)(F)F)cc2)cc1S(=O)(=O)N(C)C	-76*
Cc1nc2ccccc2nc1N/N=C/c1ccc(O)cc1	-87*
COc1ccc(C(=O)CC(=O)c2ccccc2O)cc1	-218*
O=C(N/N=C/c1ccc([N+](=O)[O-])cc1)c1cccs1	-118*
O=C(Nc1nc2cc3c(cc2s1)OCO3)C1=COCCO1	95
O=C(Nc1cccnc1)c1ccc(-c2ccccc2)cc1	-163*
CC(C)Oc1cccc(C(=O)Nc2ccc(N3CCN(C)CC3)cc2)c1	-76*
N/C(=N\OC(=O)Nc1ccccc1)c1ncc(C(F)(F)F)cc1Cl	-115*
COc1ccc(/C=C/C(=O)c2cc(Cl)ccc2O)c(OC)c1	-80*
O=C(c1cn(-c2ccc(Cl)c(Cl)c2)nn1)C1CC1	-107*
C/C(O)=C(\N=Nc1cc(C)ccc1O)C(N)=O	-65*
Cc1ccc(C)c(NC(=O)/C(C#N)=C/c2cn(CC(=O)NCc3ccco3)c3ccccc23)c1	58
CCn1c(SCc2nc3ccccc3s2)nnc1-c1cccs1	-160*
O=C(Nc1ccc(N2CCCC2)c(Cl)c1)c1ccco1	-113*
c1ccc(-c2nnc(-c3ccccn3)nn2)nc1	-122*
COCC(C)n1c(C)cc(C(=O)CSc2ncccn2)c1C (configuration not stated)	-76*
SMILES	aSyn UTR act
CC(C)Oc1ccc(C(=O)Nc2nnc(SCC(=O)N3CCOCC3)s2)cc1	98
Cn1c(=NC(=O)C2=NNC(=O)CC2)sc2ccccc21	60
O=C(Cc1ccc(N2CCNC2=O)cc1)N1CCCC(Nc2cccc(F)c2)C1 (configuration not stated)	64
Cc1ccc(-n2nnc(-c3nccs3)n2)cc1	95
COc1ccc(/C=N/c2c(-c3ccco3)nc3ccccn23)cc1OC	-64*
Cc1cc2nc(-c3ccc(SCc4ccccc4C#N)nc3)[nH]c2cc1C	-78*
COc1cccc(-c2noc(C3CCCN(C(=O)c4ccccc4OC)C3)n2)c1 (configuration not stated)	-85*
CC(C)c1ccc(/C=C/C(=O)NC(=S)Nc2ccc(CN3CCOCC3)cc2)cc1	-130*
O=C(Nc1ccc(Cl)cc1)N1CCC(c2ccccc2)C1 (configuration not stated)	-82*
COc1ccc(NC2=C(Cl)C(=O)N(CCc3ccccc3)C2=O)cc1	-68*
Cc1cccn2c(=O)c3cc(C(=O)N4CCCCC4)sc3nc12	-64*
CCOC(=O)c1ccc(NC(=S)N(CCN(C)C)Cc2cccs2)cc1	53
CC(C)C(=O)Nc1cccc(-c2csc(-c3ccccc3)n2)c1	-70*
COc1ccc(OCc2cc(C(=O)N3CCC(OC)CC3)no2)c2ccccc12	-69*
CC(C)(C)C(=O)N1CCN(c2ccc([N+](=O)[O-])cc2Cl)CC1	-64*
CCCC(=O)Nc1nc(-c2ccccc2)ns1	-152*
